Results reported in ChEMBL document CHEMBL3988442, “University of Dundee, Small-Polar-MMV Screening Library” (2021).
For some assays here: Results with a measured potency or affinity are listed apart.

How the values were obtained:
Design in all cases: scale not given: direction of the effect not stated beside the values
[1] = target: Protein translocase subunit SecA (Escherichia coli (strain K12)) (UniProt P10408); test: Assay to Identify E. coli SecA ATPase Inhibitors; type: functional; conditions: 30 µM
Protein translocase subunit SecA (Escherichia coli (strain K12)), sequence (P10408 whole entry): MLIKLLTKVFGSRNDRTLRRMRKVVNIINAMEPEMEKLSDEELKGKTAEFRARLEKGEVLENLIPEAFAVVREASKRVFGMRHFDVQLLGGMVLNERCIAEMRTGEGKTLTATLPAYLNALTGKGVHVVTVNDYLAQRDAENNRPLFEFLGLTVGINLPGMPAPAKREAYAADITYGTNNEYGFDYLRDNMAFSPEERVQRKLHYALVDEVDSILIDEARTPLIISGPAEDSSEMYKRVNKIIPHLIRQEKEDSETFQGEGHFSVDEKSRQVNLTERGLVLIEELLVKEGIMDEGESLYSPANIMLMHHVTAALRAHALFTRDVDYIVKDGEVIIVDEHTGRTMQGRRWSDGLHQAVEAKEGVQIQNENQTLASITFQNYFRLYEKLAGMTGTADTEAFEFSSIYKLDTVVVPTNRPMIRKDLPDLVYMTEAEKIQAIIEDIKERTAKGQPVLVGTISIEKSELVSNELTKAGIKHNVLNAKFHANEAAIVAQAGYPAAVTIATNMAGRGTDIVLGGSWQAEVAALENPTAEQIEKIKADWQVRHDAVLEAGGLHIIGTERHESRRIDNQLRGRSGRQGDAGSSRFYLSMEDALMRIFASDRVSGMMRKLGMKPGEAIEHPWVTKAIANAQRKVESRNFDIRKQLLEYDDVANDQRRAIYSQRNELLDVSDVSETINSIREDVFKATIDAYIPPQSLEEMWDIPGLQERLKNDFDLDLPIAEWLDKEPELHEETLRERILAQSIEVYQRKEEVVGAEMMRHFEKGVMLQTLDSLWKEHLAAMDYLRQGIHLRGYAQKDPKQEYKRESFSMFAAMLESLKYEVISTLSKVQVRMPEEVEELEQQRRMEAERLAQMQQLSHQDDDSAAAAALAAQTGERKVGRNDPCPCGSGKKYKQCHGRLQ

[2] = target: T1, Ubiquitin-activating enzyme e1, putative (Leishmania donovani (strain BPK282A1)) (UniProt E9BSI1); test: Leishmania donovani Ubiquitin Activating Enzyme (LdE1); type: functional; conditions: 30 µM
T1 sequence (whole entry): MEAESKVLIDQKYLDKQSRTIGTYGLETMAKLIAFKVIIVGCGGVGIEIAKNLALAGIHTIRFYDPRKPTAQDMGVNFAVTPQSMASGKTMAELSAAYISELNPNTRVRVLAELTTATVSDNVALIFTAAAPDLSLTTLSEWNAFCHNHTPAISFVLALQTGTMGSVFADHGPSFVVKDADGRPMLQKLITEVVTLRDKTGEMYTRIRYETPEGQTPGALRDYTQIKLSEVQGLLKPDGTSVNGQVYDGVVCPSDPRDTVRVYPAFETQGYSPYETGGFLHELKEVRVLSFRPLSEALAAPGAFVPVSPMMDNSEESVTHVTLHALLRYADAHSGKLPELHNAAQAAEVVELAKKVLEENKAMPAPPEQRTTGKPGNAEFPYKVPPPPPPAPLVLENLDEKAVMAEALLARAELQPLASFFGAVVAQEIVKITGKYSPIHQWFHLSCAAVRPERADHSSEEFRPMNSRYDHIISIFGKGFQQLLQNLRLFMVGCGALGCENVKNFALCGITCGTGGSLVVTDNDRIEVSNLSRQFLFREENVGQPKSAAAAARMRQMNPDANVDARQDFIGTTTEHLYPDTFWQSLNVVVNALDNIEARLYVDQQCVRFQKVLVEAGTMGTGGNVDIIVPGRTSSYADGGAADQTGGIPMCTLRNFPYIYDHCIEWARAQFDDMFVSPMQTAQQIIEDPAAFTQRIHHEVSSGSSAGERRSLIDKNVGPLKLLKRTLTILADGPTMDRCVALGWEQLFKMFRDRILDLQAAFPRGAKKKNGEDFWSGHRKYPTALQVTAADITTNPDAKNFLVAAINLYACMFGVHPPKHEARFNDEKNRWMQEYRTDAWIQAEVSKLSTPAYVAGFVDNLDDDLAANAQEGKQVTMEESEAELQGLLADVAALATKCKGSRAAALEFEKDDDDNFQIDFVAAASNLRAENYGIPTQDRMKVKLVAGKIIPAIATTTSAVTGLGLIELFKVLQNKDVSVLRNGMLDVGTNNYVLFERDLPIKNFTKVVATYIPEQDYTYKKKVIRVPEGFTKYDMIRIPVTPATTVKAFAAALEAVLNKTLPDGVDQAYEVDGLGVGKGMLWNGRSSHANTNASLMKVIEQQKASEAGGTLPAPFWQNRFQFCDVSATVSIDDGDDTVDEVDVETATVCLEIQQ

[3] = target: AMP-activated protein kinase, AMPK (Homo sapiens) (UniProt P54646+O43741+P54619+Q9UGJ0+Q9Y478+Q13131+Q9UGI9); test: AMP-dependent Kinase enzyme assay. An in vitro enzyme assay that detects ADP turnover that is directly proportional to AMPK activity. This uses naive AMPK that is activated during the assay with MK-8722; type: functional; conditions: 30 µM
[4] = target: Sialic acid-binding Ig-like lectin 9 (Homo sapiens) (UniProt Q9Y336); test: Hs-Siglec9 ALPHAscreen SOP 20170721; conditions: 10 µM
Sialic acid-binding Ig-like lectin 9 (Homo sapiens), sequence (Q9Y336 whole entry): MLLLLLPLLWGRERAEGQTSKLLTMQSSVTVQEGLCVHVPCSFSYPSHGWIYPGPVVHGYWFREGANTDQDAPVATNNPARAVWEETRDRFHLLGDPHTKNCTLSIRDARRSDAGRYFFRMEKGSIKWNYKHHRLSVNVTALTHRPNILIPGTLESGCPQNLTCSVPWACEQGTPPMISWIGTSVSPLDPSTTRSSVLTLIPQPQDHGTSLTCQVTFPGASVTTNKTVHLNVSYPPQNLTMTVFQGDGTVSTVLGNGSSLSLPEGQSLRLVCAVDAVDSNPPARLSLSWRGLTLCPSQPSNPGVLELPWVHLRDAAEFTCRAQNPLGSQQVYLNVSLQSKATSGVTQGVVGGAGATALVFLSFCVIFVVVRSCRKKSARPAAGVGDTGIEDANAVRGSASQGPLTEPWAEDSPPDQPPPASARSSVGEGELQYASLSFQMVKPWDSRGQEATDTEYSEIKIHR

Trypanosoma cruzi = test: Trypanosoma cruzi phosphomannomutase and mannose-1-phosphate guanylyltransferase assay; type: functional; conditions: 10 µM
[5] = target: T2, Arginase-2, mitochondrial (Homo sapiens) (UniProt P78540); test: in vitro enzyme assay to detect the production of urea directly proportional to the activity of Arginase II; type: functional; conditions: 33.3 µM; also: in the data most compounds retested in dose-response had high values
T2 sequence (whole entry): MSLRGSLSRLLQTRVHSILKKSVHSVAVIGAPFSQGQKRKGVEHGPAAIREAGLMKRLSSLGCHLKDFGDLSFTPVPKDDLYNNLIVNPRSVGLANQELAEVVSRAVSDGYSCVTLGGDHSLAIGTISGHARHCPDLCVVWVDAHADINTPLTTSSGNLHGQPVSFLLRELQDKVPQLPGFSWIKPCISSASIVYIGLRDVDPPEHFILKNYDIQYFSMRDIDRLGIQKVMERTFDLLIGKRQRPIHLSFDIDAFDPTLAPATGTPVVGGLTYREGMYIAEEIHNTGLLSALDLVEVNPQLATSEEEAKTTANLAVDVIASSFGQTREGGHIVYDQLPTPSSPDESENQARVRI

[6] = target: T3, Proteasome subunit beta (Trypanosoma cruzi) (UniProt O96673); test: Trypanosoma cruzi proteasome chymotrypsin-like activity (TcProtChymo) assay.; also: in the data most compounds retested in dose-response had high values; type: functional; conditions: 9.37 µM
T3 sequence (whole entry): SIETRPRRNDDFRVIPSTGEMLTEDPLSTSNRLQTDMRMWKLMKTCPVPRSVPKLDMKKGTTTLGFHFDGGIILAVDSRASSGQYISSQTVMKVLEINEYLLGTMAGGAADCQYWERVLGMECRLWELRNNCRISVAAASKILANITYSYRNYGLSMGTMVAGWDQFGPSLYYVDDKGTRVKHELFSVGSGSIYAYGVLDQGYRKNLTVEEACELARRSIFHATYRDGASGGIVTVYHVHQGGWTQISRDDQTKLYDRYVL

Homo sapiens = species on record: Homo sapiens; test: To identify inhibition of the IFN signalling (Jak-Stat) pathway via expression of an eGFP reporter gene under the control of an IFN-stimulated response element (ISRE) containing MxA promoter.; type: functional; conditions: 30 µM
[7] = target: T4, Tyrosyl-tRNA synthetase, putative (Trypanosoma cruzi (strain CL Brener)) (UniProt Q4DSP6); test: Trypanosoma cruzi tyrosyl tRNA synthetase (TcYRS) _High Tyrosine SOP; type: functional; conditions: 30 µM; also: in the data most compounds retested in dose-response had high values
T4 sequence (whole entry): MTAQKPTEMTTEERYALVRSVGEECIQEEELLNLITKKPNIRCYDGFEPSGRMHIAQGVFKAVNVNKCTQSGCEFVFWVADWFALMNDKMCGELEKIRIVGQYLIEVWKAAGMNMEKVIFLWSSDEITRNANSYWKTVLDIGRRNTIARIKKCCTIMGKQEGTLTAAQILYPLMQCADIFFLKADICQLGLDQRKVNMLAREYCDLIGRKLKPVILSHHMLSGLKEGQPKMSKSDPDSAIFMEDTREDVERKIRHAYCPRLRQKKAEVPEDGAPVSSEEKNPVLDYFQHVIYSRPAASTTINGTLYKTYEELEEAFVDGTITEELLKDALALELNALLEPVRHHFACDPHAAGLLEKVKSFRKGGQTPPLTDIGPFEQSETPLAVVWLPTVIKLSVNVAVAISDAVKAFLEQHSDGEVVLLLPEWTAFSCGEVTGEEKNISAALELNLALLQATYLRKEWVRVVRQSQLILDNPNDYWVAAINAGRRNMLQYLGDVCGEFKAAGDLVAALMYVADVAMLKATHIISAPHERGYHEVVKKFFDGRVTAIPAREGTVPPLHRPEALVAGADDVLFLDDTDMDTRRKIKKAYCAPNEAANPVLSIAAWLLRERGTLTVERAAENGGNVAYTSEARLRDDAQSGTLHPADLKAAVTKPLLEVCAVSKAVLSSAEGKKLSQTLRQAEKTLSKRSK

[8] = target: T4, Tyrosyl-tRNA synthetase, putative (Trypanosoma cruzi (strain CL Brener)); test: Trypanosoma cruzi tyrosyl tRNA synthetase (TcYRS) SOP; type: functional; conditions: 30 µM
[9] = target: Chromo domain-containing protein 1 (Saccharomyces cerevisiae (strain ATCC 204508 / S288c) (Baker's yeast)) (UniProt P32657); test: ScCHD-1 Enzyme Inhibition Assay; type: functional; conditions: 30 µM; also: in the data most compounds retested in dose-response had high values
Chromo domain-containing protein 1 (Saccharomyces cerevisiae (strain ATCC 204508 / S288c) (Baker's yeast)), sequence (P32657 whole entry, the tested form may be a part): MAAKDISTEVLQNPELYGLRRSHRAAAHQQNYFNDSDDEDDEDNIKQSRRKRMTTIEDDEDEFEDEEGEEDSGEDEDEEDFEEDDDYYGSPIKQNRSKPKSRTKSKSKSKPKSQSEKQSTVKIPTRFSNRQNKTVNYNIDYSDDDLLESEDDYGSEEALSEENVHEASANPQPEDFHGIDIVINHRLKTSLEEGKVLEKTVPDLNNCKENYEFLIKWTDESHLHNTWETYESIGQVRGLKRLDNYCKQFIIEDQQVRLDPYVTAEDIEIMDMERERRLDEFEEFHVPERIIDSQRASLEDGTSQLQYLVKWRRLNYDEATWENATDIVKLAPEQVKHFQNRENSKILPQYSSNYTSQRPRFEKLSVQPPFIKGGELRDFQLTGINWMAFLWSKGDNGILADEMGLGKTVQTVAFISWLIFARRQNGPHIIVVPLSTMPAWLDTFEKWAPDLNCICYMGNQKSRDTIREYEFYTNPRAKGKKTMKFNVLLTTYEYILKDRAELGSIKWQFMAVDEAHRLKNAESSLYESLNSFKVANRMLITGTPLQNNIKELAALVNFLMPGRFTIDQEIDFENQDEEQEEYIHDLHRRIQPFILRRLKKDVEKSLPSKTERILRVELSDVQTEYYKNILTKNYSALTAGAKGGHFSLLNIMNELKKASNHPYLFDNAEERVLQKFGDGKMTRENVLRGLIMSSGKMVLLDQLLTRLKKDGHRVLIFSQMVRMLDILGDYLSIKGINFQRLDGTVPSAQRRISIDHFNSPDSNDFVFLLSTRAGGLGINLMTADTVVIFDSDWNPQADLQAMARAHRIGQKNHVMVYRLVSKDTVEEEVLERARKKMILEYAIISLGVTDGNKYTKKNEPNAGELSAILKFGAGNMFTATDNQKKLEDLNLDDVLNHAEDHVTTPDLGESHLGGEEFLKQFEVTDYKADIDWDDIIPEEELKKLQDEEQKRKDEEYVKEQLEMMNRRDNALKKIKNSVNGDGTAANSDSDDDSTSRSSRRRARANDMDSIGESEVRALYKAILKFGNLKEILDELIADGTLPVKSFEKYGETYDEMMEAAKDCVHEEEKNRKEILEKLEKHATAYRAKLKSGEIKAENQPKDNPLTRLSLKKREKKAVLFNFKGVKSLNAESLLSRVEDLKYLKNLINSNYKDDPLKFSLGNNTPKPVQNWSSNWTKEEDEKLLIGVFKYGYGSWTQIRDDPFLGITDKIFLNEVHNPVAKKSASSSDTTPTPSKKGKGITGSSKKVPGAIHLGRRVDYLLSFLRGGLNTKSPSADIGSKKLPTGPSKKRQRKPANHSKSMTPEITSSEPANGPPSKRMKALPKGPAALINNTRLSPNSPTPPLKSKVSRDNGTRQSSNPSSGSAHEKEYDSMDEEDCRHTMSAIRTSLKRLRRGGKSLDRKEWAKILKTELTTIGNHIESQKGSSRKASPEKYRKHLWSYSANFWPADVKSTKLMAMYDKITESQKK

Row | SMILES | Percent Effect [1] [%] | Percent Effect [2] [%] | Percent Effect [3] [%] | Percent Effect [4] [%] | Percent Effect (Trypanosoma cruzi) [%] | Percent Effect [5] [%] | Percent Effect [6] [%] | Percent Effect (Homo sapiens) [%] | Percent Effect [7] [%] | Percent Effect [8] [%] | Percent Effect [9] [%]
1 | COc1c(CNC2CCCc3ccccc32)c(C)nn1C (stereo unspecified) | -7.16 | 21.6 | -16.2 | 24 | 4.79 | 2.23 | 12.4 | 7.25 | 2.15 | 13.6 | -5.73
2 | COC(=O)CCN1CCCC1c1ccccc1Cl (stereo unspecified) | -3.1 | -2.67 | -1.16 | 1.78 | 2.04 | -1.56 | 5.41 | 1.88 | 3.83 | 6.17 | -0.731
3 | Cn1nc(C2CCCN(Cc3ccsc3)C2)c2nccnc21 (stereo unspecified) | -0.97 | 9.46 | 11.9 | -2.94 | -2.37 | -0.696 | 4.68 | 3.34 | 1.07 | 6.49 | -19.8
4 | Cc1nc(CN2CCC(C(=O)O)(n3ccc(-c4ccco4)n3)CC2)co1 | -6.11 | 8.22 | -0.438 | 4.25 | 0 | -0.399 | 12.9 | 23.4 | 1.04 | 3.7 | -0.0478
5 | CC(OCC(F)(F)F)C(=O)NCc1ccc(-n2cncn2)nc1 (stereo unspecified) | -1.15 | 18.2 | 0.466 | -5.68 | 4.8 | -22.5 | 8.16 | 21.5 | 7.62 | 23.5 | -24
6 | N#Cc1cn(CC(=O)NC2CC2)c2ccc(Br)cc2c1=O | -3.54 | -2.67 | -3.82 | -2.14 | -1.27 | 2.6 | 14.7 | -0.582 | 0.546 | -3.7 | 74.8
7 | Cn1ccnc1CN1CCN(CC(=O)NCC(F)(F)F)CC1 | -2.81 | 5.41 | -5.23 | 3.2 | -0.66 | -4.01 | 0 | 11.1 | 0.493 | 6.17 | -3
8 | CN(Cc1ccco1)[C@@H]1CN(C(=O)c2ccnnc2)[C@@H]2CCCO[C@H]12 | -2.54 | 2.74 | -7.68 | 19.2 | 7.74 | -2.4 | 13.4 | -41.3 | 3.12 | 13.6 | -1.74
9 | CN(C)C(=O)CC1CC2(CCN(C(=O)N(C)C)CC2)Oc2ccccc21 (stereo unspecified) | -2.94 | 8.11 | -0.534 | -1.19 | -4.79 | 2.73 | 9.53 | 4.7 | 1.07 | 6.17 | -4.24
10 | Cc1nn(C)c2sc(C(=O)N3CCCC(n4ccnc4C)C3)cc12 (stereo unspecified) | -3.87 | 7.89 | 3.55 | 2.66 | 2.82 | -5.92 | 8.92 | 24.3 | 4.25 | 5.2 | -4.45
11 | O=C(Cc1ccc2c(c1)OCCO2)N1CCCC(n2cccn2)C1 (stereo unspecified) | 2.92 | 2.6 | 13.7 | -3.29 | 1.08 | 2.74 | 3.15 | 22.6 | -7.62 | -2.35 | -15
12 | COc1ccc(OCCCN2CCOC(Cn3cccn3)C2)cc1 (stereo unspecified) | -8.28 | 3.8 | 9.54 | 3.31 | -1.74 | 1.94 | 2.74 | 28.6 | 1.04 | 2.53 | -3.35
13 | O=C(Cn1cnc(-c2ccccc2)cc1=O)Nc1ccncc1 | -2.42 | 20.8 | -3.34 | -1.53 | 2.07 | 1.94 | 16.9 | 26.1 | 6.35 | 16.7 | -9.23
14 | CCN1CCN(C2CCN(Cc3nc4ccccc4o3)CC2)C1=O | -1.89 | 10.4 | 0.349 | -1.67 | 1.67 | -2.74 | 14.2 | -19 | 7.62 | 21.2 | -20.3
15 | Cc1occc1C(=O)N1CCc2c(COCC3CC3)cncc2C1 | -1.99 | 18.9 | -0.121 | -6.57 | 3.03 | 7.96 | 26.8 | 13.8 | 10.8 | 20.5 | -0.136
16 | CC(C)Sc1nnc(CCNC(=O)OC(C)(C)C)o1 | 1.34 | 4 | -0.0572 | 0.92 | -8.45 | 0.176 | 12.2 | 32.6 | -2.12 | -12.8 | -10.5
